Structures can show the parent of a compound that is named as a salt. ± gives the standard deviation of the averaged measurements.

This test has as its system Toxoplasma gondii RH (in HFF). Kind of test: parasite growth relative to the screen mean (all compounds = 100%); higher = less inhibition of parasite growth. The following applies: 5 µM; 72 h; oxygen 21 %. A digest of the protocol:
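Each value is parasite growth expressed against the screen mean, averaged over two screens, where the mean of all compounds = 100%. The screen used 5 µM final compound on confluent human foreskin fibroblasts infected with RH β-Gal–GFP Toxoplasma (MOI 1:5) within 2 h and grown 72 h at 21% O2. Parasite number was measured by a CPRG β-Gal assay against in-plate standard curves.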
In turn, `Cc1[nH]c2ccc(O)cc2c1CCN` [2-Methyl-5-hydroxytryptamine hydrochloride] had a parasite growth of 139 ± 37%.
For the compound `NC(=S)N/N=C/c1coc2ccccc2c1=O.[Cl][Cu][Cl]`, the parasite growth came out at 37.1 ± 24%.
As to `COc1ccc(CNC(=O)/C=C/c2ccc3[nH]cc(CCN(C)C)c3c2)cc1`, the parasite growth worked out at 98.3 ± 31%.
The result for `c1ccc2sc(C3(N4CCCCC4)CCCCC3)cc2c1` [BTCP maleate] reads 64.9 ± 4.1%; that for `O=C1C2CCN(CC2)C1(CO)CO`, 144 ± 4%.
Under `CCN1C[C@]2(COC(=O)c3ccccc3N3C(=O)C[C@H](C)C3=O)CC[C@H](OC)[C@@]34[C@@H]5C[C@H]6[C@H](OC)[C@@H]5[C@](O)(C[C@@H]6OC)[C@](O)([C@@H](OC)[C@H]23)[C@@H]14` [Methyllycaconitine citrate] stands 83.1 ± 5.7%; under `N[C@@H](Cn1oc(=O)[nH]c1=O)C(=O)O` [L-Quisqualic acid], 99 ± 20%; under `COc1ccc(C[C@H]2NC[C@H](O)[C@H]2OC(C)=O)cc1` [Anisomycin], below 0%.
`Cc1cc(SCc2sc(-c3ccc(C(F)(F)F)c(F)c3)nc2C)ccc1OCC(=O)O` yielded a parasite growth of 79.2 ± 4.8%.
Under `C#CCOC(=O)C1=CCCN(C)C1` [Arecaidine propargyl ester tosylate] stands 137 ± 4.5%; under `Cc1cc(C)cc(C(=O)OC2C[C@H]3CC[C@@H](C2)N3C)c1` (stereo partly drawn) [Tropanyl-3,5-dimethylbenzoate], 97.3 ± 3.6%; under `Cc1ncsc1CCCl` [Chlormethiazole hydrochloride], 60 ± 21%.
For the compound `C[C@@H](N)Cc1cnc[nH]1` [(R)-(-)- α-Methylhistamine dihydrobromide], the parasite growth was 107 ± 25%.
